Measured values as given in the OligoGym collection.

The sequences below were run against SYT2 (assay: pooled miR-30 sensor sort-seq; sequence = guide strand). Details: shRNA.
Note: reference of the scale not given here.

Sequence	sensor-assay potency score (higher = more potent)
TTGGCCAGCATGTCGGACCAGT	-0.931
TATTTCTTCTTCTTGTCAGGAA	0.447
TATCTCATTGAATAACTTCTCC	-0.214
TTGAATAACTTCTCCTTCAGTT	0.105
TTGACATAAGGGTCTGAGGTGC	-0.653
TTTATCTCATTGAATAACTTCT	-0.172
TCTCATTGAATAACTTCTCCTT	-0.0548
TACCTGGACTTTCTGAATCTGC	-0.968
TTTGGCAAACATGTCCTCCTGA	0.92
TTTCTGAATCTGCTCGAAGGGG	-0.751
TTTGGTCTCATATTTCTTCTTC	0.677

The sequences below were run against SYTL1 in the same assay as above. Details: shRNA.

Sequence	sensor-assay potency score (higher = more potent)
TTGAACACAGGGCTGAGGCTGC	0.21
TTTCACAGCAGCCTCAGCCTCC	-0.778
TAGACGCTCGGACAAGGTCAGA	-1.39
TTCACCGCCGTCTTGCGCTTGC	-0.681
TTGACGTAGGGGTCCGAGCGGC	-0.281
TTGTACGTAAGTGTCCAGGGAT	0.203
TGAGGTCCAACAGTCCTTCAGT	-0.459
TTCTCTTTCACAGCAGCCTCAG	-1.16
TTCTTCACCGCCGTCTTGCGCT	-1.02
TTCCTGCGCATAGACGCTCGGA	-0.515
TCGCACAACCCTTGTACGCTGG	-0.836
TTATCCGGGAGGAGGTAGCTTT	-1.36
